IL-1B inflam inh: qHTS for Inhibitors of Inflammasome Signaling: IL-1-beta AlphaLISA Primary Screen; THP-1 LPS/ATP IL-1B secretion, AlphaLISA, 16 h; active compounds read low; activity change, % at 57.5 µM; 360,000 compounds, 4.7% hits; in the data active = activity change below about -50%; inconclusive = mostly about -30% to -49%
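Secreted IL-1B measured by AlphaLISA bead assay after 16 h compound exposure of THP-1 cells; compounds (final up to 57.5 uM) added 1 h before LPS (250 ng/mL) and ATP (1.25 mM) stimulation; lower signal means less secretion.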
HepG2 viability: qHTS for Inhibitors of TGF-b: Cytotox Counterscreen | Potency, µM (doses to about 46.1 µM), actives largely listed as cytotoxic | 410,000 compounds, 0.76% hits | AID 588856, 2011 | HepG2 CAGA-GFP viability, ATP luminescence, 18 h
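HepG2 CAGA-GFP cells (1000/well, DMEM with 1% FBS) received compound, then TGF-beta at 500 pg/mL final, and were incubated 18 hours at 37 degrees C. Viability was read by CellTiter-Glo luminescence. Media-only wells were set as complete cell-killing and DMSO as no toxicity.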
Giardia killer: Small Molecules that selectively kill Giardia lamblia: qHTS; activity change, % at 7.66 µM, hits read low; AID 540267, 2011; 340,000 compounds, 0.15% hits; Giardia lamblia trophozoite viability; in the data active = activity change below about -80%; inconclusive = between about -30% and that limit;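 also: parasites exposed to compound for two days anaerobically before the ATP read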
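Anaerobic 48 hrs incubation at 37 deg C of 100 trophozoites/well with test compounds; ATPLite 1-Step luminescence, 15-30 min RT, reports cellular ATP as viability.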
HT1080 IDH1KD tx: qHTS for induction of synthetic lethality in tumor cells producing 2HG: qHTS for the HT-1080-IDH1KD cell line; 360,000 compounds, 2% hits; Potency, µM (series often up to 46.1 µM), most hits filed as cytotoxic; HT-1080 IDH1 knockdown viability, ATP luminescence, 48 h
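Using the IDH1-knockdown HT-1080 line run in the same batch and compound series as the NT line, viability after 48 h at 37 °C was determined by CellTiter-Glo luminescence and expressed as % activity.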
HT1080-NT tox: qHTS for induction of synthetic lethality in tumor cells producing 2HG: qHTS for the HT-1080-NT fibrosarcoma cell line. Potency, µM (highest dose often 46.1 µM), actives largely listed as cytotoxic. 360,000 compounds, 1.6% hits. AID 686970, 2013. HT-1080-NT fibrosarcoma viability, CellTiter-Glo ATP luminescence, 48 h;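 also: NT is the 2HG producing partner of a matched IDH1 knockdown line; nearly all actives have a fitted effect of over 55% in size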
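Viability of the 2HG-overproducing fibrosarcoma line after 48 hours of compound exposure at 37 degrees C was determined by luminescence with CellTiter-Glo, and concentration-effect curves were then fitted and categorized.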
TGFb SMAD3 inh: qHTS for Inhibitors of TGF-b; HepG2 CAGA-GFP TGF-b/SMAD3 reporter, GFP fluorescence, 18 h; TGF-beta stimulated, 500 pg/mL final; 410,000 compounds, 1.2% hits; Potency, µM (titrated, usually from 46.1 µM), usual class: inhibitors; AID 588855, 2011; also: nearly all actives have a fitted effect of over 65% in size
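First, reporter cells (HEPG2 CAGA-GFP) rested 2 h at 37 degrees C. Next, compounds were pinned in and TGF-beta added to 500 pg/mL final. After 18 h, GFP was imaged per cell and summed per well.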
Numbers stand for hits; . = inactive; ? = inconclusive; / = no result given; ! = not confirmed by another sample; [ ] = another dose, or the depositor's remark. Hits are enriched below; roughly 6.5% of the tested compounds scored in any of these assays. Unless noted, calls follow the shape of the dose curve; as a rule, active = well fitted curve in the direction sought with a large enough effect; inconclusive = small, poorly fitted or top-dose-only effect, or another doubt; inactive = no such curve, though single readings can be large; an effect the other way counts as inactive or inconclusive.

SMILES	IL-1B inflam inh	HepG2 viability	Giardia killer	HT1080 IDH1KD tx	HT1080-NT tox	TGFb SMAD3 inh
CC1Cc2ccccc2N1c1ncnc2c1nnn2Cc1ccccc1 (configuration not stated)	.	.	.	.	.	.
Cc1c(C(c2cccc(O)c2)c2c(C)n(C)n(-c3ccccc3)c2=O)c(=O)n(-c2ccccc2)n1C	.	.	.	.	.	?
Cc1ccc(NC(=O)C2CCN(S(=O)(=O)c3ccc4c(c3)OCCO4)CC2)nc1	.	.	.	.	.	.
CCCn1cnc2c(SCc3ccccn3)nc(N)nc21	.	.	.	.	.	.
c1ccc(-c2nccc3ccccc23)cc1	.	.	.	.	.	.
COCCNC(=O)c1ccc(C)c(NC(=O)C2=C(C)OCCS2)c1	.	.	.	.	?	.
CC1OC(Oc2ccc3ccc(=O)oc3c2-c2c(O)ccc3cc(Oc4ccc5ccc(=O)oc5c4)c(=O)oc23)C(O)C(O)C1O (configuration not stated)	.	.	.	.	.	.
COc1ccccc1/C=C\C(=O)NCC(=O)N/N=C/c1ccc(O)cc1O	.	.	.	9.2µM	?	?
CCOc1ccccc1NC(=O)/C=C/c1ccccc1[N+](=O)[O-]	-69	.	.	.	.	.
O=C(/C=C/c1ccc(O)c(O)c1)c1ccc(S(=O)(=O)N2CCCCCC2)cc1	-74	.	.	.	.	.
FC(F)(F)C(Oc1nc(Nc2ccc(Cl)cc2)nc(N2CCOCC2)n1)C(F)(F)F	-76	.	.	.	?	.
COc1ccccc1NC1=C(Cl)C(=O)OC1OC(=O)c1ccco1 (configuration not stated)	.	.	.	?	21µM	.
O=C(Nc1ccc(F)cc1)c1nn(-c2ccccc2)c(=O)cc1Cl	-144.9	.	.	20.6µM	18.4µM	?
CCCCc1ccc(NC(=O)CSc2nc(=O)n(CCN(C)C)c3c2CCC3)cc1	-72	.	.	15µM	21µM	?
O=C(COc1ccccc1)Nc1ccc2nc(SCC(=O)N3CCCC3)sc2c1	/	.	/	/	/	?
N#Cc1ccc(NC(=O)Cn2c3[n+](c4ccc(C(F)(F)F)cc42)CCCCC3)cc1	.	.	.	.	.	.
CCN1CCCC1Cn1cnc2c([nH]c3ccc(C)cc32)c1=O (configuration not stated)	-58	.	.	.	.	.
CC(C)Oc1ccc(C(CC(=O)O)NC(=O)Cc2ccccc2)cc1 (configuration not stated)	.	.	.	.	.	.
Cc1cccc(OCC(O)Cn2c(=N)n(Cc3ccccc3)c3ccccc32)c1 (configuration not stated)	-54	.	.	.	.	?
COc1ccc(/C=N/Nc2nccnc2Cl)c(OC)c1	.	.	.	.	.	.
FC(F)(F)c1nnc2c(Sc3ccccn3)nc3ccccc3n12	-66	.	.	?	?	?
CNc1nc(SCc2ccccc2Cl)nc2c1CCCC2	.	.	.	32.6µM	?	?
CC1CCCN(C(=O)COC(=O)COc2ccc(C#N)cc2)C1 (configuration not stated)	.	.	.	.	.	.
Cc1c(CCOC(=O)C23CC4CC(CC(C)(C4)C2)C3)sc[n+]1Cc1ccccc1	.	.	.	23.1µM	?	?
O=C1COc2ccc(S(=O)(=O)N3CCN(c4cccc(Cl)c4)CC3)cc2N1	.	.	.	.	.	.
SMILES	IL-1B inflam inh	HepG2 viability	Giardia killer	HT1080 IDH1KD tx	HT1080-NT tox	TGFb SMAD3 inh
NS(=O)(=O)c1cc(C(=O)OCCNC(=O)c2ccccc2)c(Cl)cc1Cl	.	.	.	.	.	.
COCCn1nnnc1C(CC(C)C)N1CCN(c2cccc(OC)c2)CC1 (configuration not stated)	.	.	.	.	.	.
Cc1ccc(S(=O)(=O)N[C@@H](Cc2ccccc2)C(=O)CCl)cc1	-107	.	.	16µM	?	?
COc1ccc(CNc2ccc3c(c2)ncn3C)cc1OC	.	.	.	16µM	16µM	.
O=C(NCc1cccc2ccccc12)c1cccs1	.	.	.	.	.	.
CC(=O)N1c2ccccc2C2CCCC[C@H]21 (some centres not stated)	.	.	.	.	.	.
COc1ccc(NC(=O)N(C)[C@H]2C[C@H]3c4[nH]c5ccc(-c6ccc7c(c6)OCO7)cc5c4CCN3C[C@H]2[C@H](C)O)cc1	.	.	/	23µM	23µM	?
CC(C)Nc1nc(NC2CCCC2)nc(N2CCOCC2)n1	-99.3	.	.	.	.	.
COc1cc2[nH]c(=O)n(CCCCCC(=O)NCCCN3CCCC3=O)c(=O)c2cc1OC	.	.	.	.	.	.
CCOC(=O)C1CCCN(C(=O)c2ccc3c(c2)N(C)C(=O)/C(=C/c2ccccc2Cl)S3)C1 (configuration not stated)	-68	.	.	.	.	?
Cc1ccc(O)c(-c2cc(-c3ccccc3C)[nH]n2)c1	-95	11µM	.	.	.	?
Cc1cccc(CNC(=O)Nc2nnc([C@H]3C[C@H](O)[C@@H](CO)O3)s2)c1	.	.	/	?	.	.
O=C(OCC(=O)N1CCCC1=O)c1nc(Cl)c(Cl)c(Cl)c1Cl	-95	.	.	?	.	.
C=CCn1c(O)c(/C=C2\C=NN=C2c2ccccc2)sc1=S	-59	.	.	.	.	?
CC(C)c1nc(SCC(=O)N2c3ccccc3CC2C)c2ccccc2n1 (configuration not stated)	-99.0	.	.	.	?	?
Cc1ccccc1C(=O)N/N=C/c1cccc2ccccc12	.	.	.	.	.	.
N#Cc1nc(-c2ccc(F)cc2)oc1N1CCCCC1	.	.	.	.	?	.
O=C1Nc2ccccc2-n2nnnc2C1N1CCN(c2ccc(F)cc2)CC1 (configuration not stated)	.	/	/	?	.	/
Brc1ccc(/C=N/Nc2ccccn2)cc1	.	.	.	.	.	?
C[C@@H]1CN([C@@H](C)CO)S(=O)(=O)c2ccc(C#CC3CCCCC3)cc2O[C@@H]1CN(C)Cc1cccnc1	-66	.	/	?	?	?
N=c1n(CCN2CCCCC2)c2ccccc2n1CC(=O)c1cccc([N+](=O)[O-])c1	.	13µM	.	.	.	?
CCc1nc(N)c(C#N)c(-c2ccncc2)c1C	.	.	.	.	.	.
Cc1cnc(NC(=O)COc2cccc3c2OC(C)(C)C3)s1	.	.	.	6.5µM	.	.
O=C(NC(Cc1ccc(O)cc1)C(=O)N=Nc1c(O)[nH]c2ccccc12)c1ccccc1 (configuration not stated)	.	.	.	.	.	.
